In PubChem BioAssay AID488900 (National Center for Advancing Translational Sciences (NCATS), 2010):
Records with an inconclusive call do not appear. Calls of active or inactive are those of the source. The call rests on the fitted dose curve; in most records, active means well fitted curve in the direction sought with a large enough effect; inconclusive means small, poorly fitted or top-dose-only effect, or effect the other way, or another doubt; inactive means no such curve, though single readings can be large or run the other way.

Assay: Secondary Assay for lipid storage modulators: Hela cell LDSA assay for probe SAR
Conditions: HeLa lipid droplet accumulation, BODIPY 493/503 cytometry, oleate-fed
Description: NIH Molecular Libraries Probe Production Centers Network [MLPCN] NIH Chemical Genomics Center [NCGC] MLPCN Grant: 1 R03 MH085686-01 Assay Submitter (PI): Beller, Mathias; Max-Planck-Institut fur Biophysikalische Chemie NCGC Assay Overview: Storing lipids as a reservoir for energy or the anabolism of elementary metabolites is a common feature of probably all cells and is conserved from bacteria to humans. The universal cellular lipid storage organelle is the so-called lipid storage droplet (LD). Although ubiquitous, LDs share a simple structure composed of a hydrophobic core that harbors the storage lipids, which is shielded by a droplet-specific phospholipid monolayer to which proteins are attached. The current model of LD biogenesis involves an incorporation of the lipid core into the membrane leaflets of the endoplasmic reticulum (ER) followed by a subsequent budding-like maturation of a LD, which ultimately pinches off. […]
NCGC Assay Protocol Summary: The assay was performed with Hela cells, using an oleic acid feeding protocol similar to the S3 assay. […] Fluorescence was detected by excitation of the fluorophores with a 488-nm laser on an Acumen Explorer (TTP Lab Tech). […] Cells were detected using channel 3 (575-640 nm) with 5-um width and 100-um depth filters. The ratio of the number of objects in PMT channel 2 over the number of objects in PMT channel 3 was also calculated. […]

**Q.** Which Potency does the source give for `CCC/C=C/C/C=C/C=C/C=N/NN=O` here?
**A.** 11.2 nM (active)
